Activity calls are given as the source filed them. The call rests on the fitted dose curve; in most records, active means well fitted curve in the direction sought with a large enough effect in the repeat runs; inconclusive means weak or mixed curves; inactive means flat fitted curve, though single readings scatter.
Experiment: qHTS assay to test for compound auto fluorescence at 460 nm (blue) in HEK293 cell free culture (AID 720681)
Conditions: cell-free medium, autofluorescence 405/460 nm (blue); series mostly up to 91.3 µM; fluorescence, % of fluorescent control: at the top concentration
Text: U.S. Tox21 Program National Center for Advancing Translational Sciences [NCATS] NIH Chemical Genomics Center [NCGC] U.S. Environmental Protection Agency [EPA] National Institutes of Environmental Health Sciences [NIEHS] National Toxicology Program [NTP] U.S. Food and Drug Administration [FDA] Tox21 Assay Overview: Compound auto fluorescence often interferes with screening of the compound library against various biological targets and signaling pathways. Some of these compounds may have fluorophoric properties. Such properties may interfere with the assay outputs resulting in false positives and/or negatives. To decrease such complications and ensure the compound activities are relevant in terms of biological response, the Tox21 10K compound library was screened for auto fluorescence. From the fluorophores used as reporter signals in our screening assays, the auto fluorescence equivalencies of compounds against three fluorophores have been evaluated: Triamterene, Fluorescein and Rose Bengal sodium for blue, green and red fluorescence, respectively. The fluorescence intensities were measured using Excitation/Emission wavelengths at 405/460nm, 485/535nm and 540/590nm for blue, green and red labels, respectively. This assay includes the blue fluorescence data.
Tox21 Assay Protocol Summary: 5 uL of culture medium (DMEM containing 10% FBS) per well was dispensed into black wall/clear bottom 1536-well plates using a Multidrop Combi Dispenser (ThermoFisher Scientific, Waltham, MA). After 23 nL compound or DMSO vehicle was transferred into assay plate by a pintool work station (Kalypsys, San Diego, CA), fluorescence intensities in the assay plates were measured by an Envision (PerkinElmer, Shelton, CT) plate reader using three labels for measuring blue, green and red fluorescence at […] 460, 535 and 590nm respectively.
On the % scale 0 is the no-effect control and ±100 the full control effect.

Row | SMILES | outcome | fluorescence, % of fluorescent control
1 | CCOC(=O)c1ccccc1O | inactive | 
2 | O=[N+]([O-])c1nccn1CO[C@@H](CO)[C@H](O)CO |  | -0.211% [at 46 µM] (inactive)
3 | CCCNC(C)C(=O)Nc1c(C)csc1C(=O)OC (stereo not given) |  | -0.0092% [at 18.6 µM] (inactive)
4 | NCCC(O)(P(=O)(O)O)P(=O)(O)O |  | 0.128% [at 46 µM] (inactive)
5 | c1ccc(CN(CC2=NCCN2)c2ccccc2)cc1 |  | 0.0324% [at 46 µM] (inactive)
6 | O=C(Cl)c1cccc([N+](=O)[O-])c1 |  | -0.272% (inactive)
7 | Nc1ccc(Oc2ccc(N)c(N)c2)cc1 |  | -0.442% (inactive)
8 | CCCCCCCCCCCCOCCOS(=O)(=O)O |  | 0.0218% (inactive)
9 | CN(CCCN1c2ccccc2CCc2ccccc21)CC(=O)c1ccc(Cl)cc1 |  | 1.99% [at 46 µM] (inactive)
10 | COc1ccc(S(=O)(=O)Nc2nnc(CC(C)C)s2)cc1 | inactive | 
11 | CCC1(C)NC(=O)NC1=O (stereo not given) |  | 0.0007% (inactive)
12 | CC(C)CCCCCCc1ccc(OCCOCCO)cc1 |  | 0.074% [at 95.7 µM] (inactive)
13 | OCc1c2ccccc2cc2ccccc12 |  | 1.01% (inactive)
14 | C=O | inactive | 
15 | CCCCNC(=S)NCCCC |  | -0.184% (inactive)
16 | CCCOCCC |  | -0.123% (inactive)
17 | NC(Cc1ccc(F)cc1)C(=O)O (stereo not given) |  | -0.189% [at 3.72 µM] (inactive)
18 | OC[C@H]1O[C@@H](O[C@H]2[C@H](O)[C@@H](O)[C@H](O)O[C@@H]2CO)[C@H](O)[C@@H](O)[C@H]1O |  | -0.0158% (inactive)
19 | CCC(=O)Nc1ccc(O)cc1 |  | -0.139% [at 46 µM] (inactive)
20 | NNS(=O)(=O)c1ccc(Oc2ccc(S(=O)(=O)NN)cc2)cc1 |  | -0.109% (inactive)

Row | SMILES | outcome | fluorescence, % of fluorescent control
21 | OCc1ccccc1O |  | -0.0706% [at 46 µM] (inactive)
22 | CN(C)C(=O)NC1(c2ccccc2)CCN(CCC[C@]2(c3ccc(Cl)c(Cl)c3)CCCN(C(=O)c3ccccc3)C2)CC1 |  | 0.05% [at 18.6 µM] (inactive)
23 | CC1=CC(=O)CC(C)(C)C1=O |  | 0.106% [at 95.7 µM] (inactive)
24 | CN(CC1(C)CCCO1)S(=O)(=O)c1ccc(Cl)c(S(N)(=O)=O)c1 (stereo not given) |  | 0.153% [at 46 µM] (inactive)
25 | O=C(C(Cl)Cl)N1CCOC12CCCCC2 |  | 0.0049% (inactive)
26 | C[C@@H]1CN(c2c(F)c(F)c3c(=O)c(C(=O)O)cn(C4CC4)c3c2F)C[C@H](C)N1 |  | -0.0328% [at 46 µM] (inactive)
27 | CC(C)(C)c1cccc(O)c1 |  | -0.0543% (inactive)
28 | CC(C)CC(=O)OCc1ccccc1 |  | 0.0045% (inactive)
29 | CN1[C@@H]2CC[C@H]1CC(OC(=O)c1c[nH]c3ccccc13)C2 (stereo not given in full) |  | 0.002% [at 46 µM] (inactive)
30 | CN1CCN(C2=Nc3cc(F)ccc3Cc3ccccc32)CC1 |  | -0.0355% [at 46 µM] (inactive)
31 | CCC(=O)c1ccc2c(c1)N(CCCN(C)C)c1ccccc1S2 |  | 0.522% [at 46 µM] (inactive)
32 | O=C(O)[C@@H](O)[C@H](O)[C@H](O)[C@@H](O)C(=O)O |  | 0.0649% [at 46 µM] (inactive)
33 | C1CSCCS1 |  | 0.0497% (inactive)
34 | O=c1oc2c(O)c(O)cc3c(=O)oc4c(O)c(O)cc1c4c23 |  | 0.253% [at 46 µM] (inactive)
35 | CO[C@@]1(NC(=O)CSCC#N)C(=O)N2C(C(=O)O)=C(CSc3nnnn3C)CS[C@@H]21 |  | 0.13% [at 46 µM] (inactive)
36 | CC(C)Nc1nc(N)nc(Cl)n1 |  | 0.004% (inactive)
37 | O=C1CCCCCCCCCCC(=O)OCCO1 |  | 0.0715% (inactive)
38 | CCC/C=C/CO |  | -0.0107% (inactive)
39 | CCOC(=O)[C@H](CCc1ccccc1)N[C@@H](C)C(=O)N1Cc2cc(OC)c(OC)cc2C[C@H]1C(=O)O |  | 0.0087% [at 46 µM] (inactive)
40 | Cc1ccc(C=O)s1 |  | 0.145% (inactive)

Reference: PubChem BioAssay (Tox21)
